# Results from the supplement of paper PMC11628255, “Interference of metal ions on the bioluminescent signal of firefly, Renilla, and NanoLuc luciferases in high-throughput screening assays” (Frontiers in Chemistry, 2024).
# ± gives the standard deviation of the averaged measurements.
# Test system: firefly luciferase (FLuc)
# Assay: residual bioluminescent signal relative to negative (DMSO) control; higher = less interference (more residual luciferase signal)
# Protocol: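 Purified luciferase (FLuc 10 nM + 10 uM D-luciferin; NLuc 10 pM + 10 uM furimazine; RLuc 50 pM + 2 uM coelenterazine) in 384-well plates; metal salt pre-incubated with enzyme 10 min at RT, substrate added and luminescence read after 10 min. Signal normalised to plate DMSO negative control (% N_VALUE = x/mean neg *100); triplicate wells at 0.01, 1 and 5 mM salt.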
# [1] = metal salt concentration 0.01 mM, HEPES conditions (100 mM HEPES, 5 mM MgSO4, 10 uM ATP, pH 7.5)
# [2] = metal salt concentration 0.01 mM, screening conditions (0.5 mM Tris, 50 mM glycine, 0.5 mM EDTA, 5 mM MgSO4, 10 uM ATP, pH 7.6)
# [3] = metal salt concentration 1 mM, HEPES conditions (100 mM HEPES, 5 mM MgSO4, 10 uM ATP, pH 7.5)
# [4] = metal salt concentration 1 mM, screening conditions (0.5 mM Tris, 50 mM glycine, 0.5 mM EDTA, 5 mM MgSO4, 10 uM ATP, pH 7.6)
# [5] = metal salt concentration 5 mM, HEPES conditions (100 mM HEPES, 5 mM MgSO4, 10 uM ATP, pH 7.5)
# [6] = metal salt concentration 5 mM, screening conditions (0.5 mM Tris, 50 mM glycine, 0.5 mM EDTA, 5 mM MgSO4, 10 uM ATP, pH 7.6)
SMILES,residual bioluminescent signal [1] [%],residual bioluminescent signal [2] [%],residual bioluminescent signal [3] [%],residual bioluminescent signal [4] [%],residual bioluminescent signal [5] [%],residual bioluminescent signal [6] [%]
O=[N+]([O-])[O-].O=[N+]([O-])[O-].[Zn+2] [zinc nitrate],3.8 ± 1.2,81.5 ± 7.4,1.49 ± 0.85,0.817 ± 0.28,1.09 ± 0.85,0.316 ± 0.079
O=[N+]([O-])[O-].[Li+] [lithium nitrate],92.2 ± 20,93 ± 5.3,92.2 ± 40,85.8 ± 4.8,90.5 ± 3.9,74.5 ± 2.7
O=[N+]([O-])[O-].[Na+] [sodium nitrate],90 ± 7.6,79.1 ± 6.3,72.4 ± 18,71.7 ± 2.9,60 ± 13,50 ± 4.3
O=[N+]([O-])[O-].O=[N+]([O-])[O-].O=[N+]([O-])[O-].[Al+3] [aluminium nitrate],78.9 ± 7.9,75.8 ± 6,0.679 ± 0.47,0.343 ± 0.17,0.543 ± 0.23,90.5 ± 5.5
[Cl][Sn][Cl] [tin(II) chloride],41.7 ± 13,90.8 ± 3.9,1.22 ± 0.41,0.369 ± 0.12,1.9 ± 0.62,0.553 ± 0.079
O=[N+]([O-])[O-].[Ag+] [silver nitrate],1.36 ± 0.62,1.13 ± 0.6,1.36 ± 1.6,0.316 ± 0.079,1.49 ± 0.62,0.369 ± 0.17
